# Assay results as given in publication PMC7819943, “Rice protein-binding microarrays: a tool to detect cis-acting elements near promoter regions in rice”.
# Whole data set: some 39,000 sequences, median “fluorescence intensity (a.u.)” near 4,300, cut for the highest 2% near 39,000. Many of the other results were omitted from the sample, so the highest values are more common in it than they were.
# Molecular target: T1, OsSMF1 (Oryza sativa, UniProt Q6ZLB0 1-436)
# T1 sequence: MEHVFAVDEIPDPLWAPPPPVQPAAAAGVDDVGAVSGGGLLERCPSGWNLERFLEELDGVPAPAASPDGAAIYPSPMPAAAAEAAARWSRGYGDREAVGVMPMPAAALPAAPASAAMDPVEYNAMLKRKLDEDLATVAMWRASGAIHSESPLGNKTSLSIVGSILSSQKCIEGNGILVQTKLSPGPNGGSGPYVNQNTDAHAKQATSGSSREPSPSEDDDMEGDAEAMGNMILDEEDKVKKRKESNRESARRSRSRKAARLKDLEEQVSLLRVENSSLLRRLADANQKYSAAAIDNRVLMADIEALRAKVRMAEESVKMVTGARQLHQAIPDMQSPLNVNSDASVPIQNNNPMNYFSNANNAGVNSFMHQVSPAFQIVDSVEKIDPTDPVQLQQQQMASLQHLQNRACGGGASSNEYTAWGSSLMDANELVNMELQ
# Assay: protein-binding microarray (RPBM); PBS, 2% BSA, 51.3 ng/ul salmon testes DNA, 50 uM zinc acetate, 200 nM TF, 25 C, 1 h; high values mean tight binding
# Details: protein: recombinant; tags: N-terminal polyhistidine and DsRed monomer fusion (pET32a); chain copies: 2; label: CyDye5-dUTP incorporated in the synthesized complementary strand; 3' TTTTT single-stranded linker to array surface; dsDNA, one strand shown
# Method in brief: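 Transcription factors were each fused at the N-terminus to a polyhistidine tag plus DsRed and expressed in E. coli BL21-CodonPlus before Ni–NTA purification. Binding to a double-stranded custom Agilent array was carried out with 200 nM protein at 25 °C for 1 h in PBS, 2% BSA, salmon testes DNA and 50 µM zinc acetate. The binding signal is per-feature fluorescence intensity, in arbitrary units, on an Axon 4000B scanner.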
row,Sequence,binding signal
1,TTGGCGTGACTAGGCGCAATTTCTGCAAATTGGAGCTCGGCGGAGTCACCTAGTGCAG,7820 fluorescence intensity (a.u.)
2,ACCACCACCACCACCATCGCACTCCCAACTCCCAAGCCGCCGGAGTCACCTAGTGCAG,3760 fluorescence intensity (a.u.)
3,GTCGCCGCCGCTCCTCCACCCCACGTGCCCCTCGTGGTGGCGGAGTCACCTAGTGCAG,4350 fluorescence intensity (a.u.)
4,TGGTGCTGTGGTGGTGGTGGTCATGGACTCATTGGGCATGCGGAGTCACCTAGTGCAG,3180 fluorescence intensity (a.u.)
5,GCTAGCACTCGCCTCCCTCTGCGCCCACGCCACGCTGTGGCGGAGTCACCTAGTGCAG,4110 fluorescence intensity (a.u.)
6,ATGCATCTAAGCATATTAGCTATATACCACATCATTTTCACGGAGTCACCTAGTGCAG,4780 fluorescence intensity (a.u.)
7,GTGCGGATGGGGAGGTGTGGTGGAAGGGTGGACAGTGGAGCGGAGTCACCTAGTGCAG,3410 fluorescence intensity (a.u.)
8,ATCCGGTTTTATCCGACGTGGCGGCTGAGTCGGCGCGGGACGGAGTCACCTAGTGCAG,30700 fluorescence intensity (a.u.)
9,GTTAACAGTAAGTTATTCTTTGAACTCCATATATTTGTTCCGGAGTCACCTAGTGCAG,3440 fluorescence intensity (a.u.)
10,GGAAAGTGGACAATTAAATCAAGCGATGATGTGGATGTGGCGGAGTCACCTAGTGCAG,5830 fluorescence intensity (a.u.)
11,CCAGGTCAACATTGCCACGTGTGCGGCCACGTCAGCGAAACGGAGTCACCTAGTGCAG,33400 fluorescence intensity (a.u.)
12,AGACCACATAGAATGGAAGCGTCATCAGTTTCCACGCAATCGGAGTCACCTAGTGCAG,6480 fluorescence intensity (a.u.)
13,TGTCACGAAAATCTTAATATTCATTTGGAGAAAAGAACGGCGGAGTCACCTAGTGCAG,49000 fluorescence intensity (a.u.)
14,GCGGTGGCGGTTGGGGTGGCGAGTGGGGAGGAGGAGGCGGCGGAGTCACCTAGTGCAG,5880 fluorescence intensity (a.u.)
15,TTATAAATTAAATTTTATGTAATGAAAATAATATCATTGGCGGAGTCACCTAGTGCAG,3900 fluorescence intensity (a.u.)
16,CCGGATCTTCAGCAGAGTCGTGTCACCTGTTTTGATCGTTCGGAGTCACCTAGTGCAG,3890 fluorescence intensity (a.u.)
17,AACGTGAACTAAACACATGTCGAAATGCAATCAAAATACCCGGAGTCACCTAGTGCAG,42000 fluorescence intensity (a.u.)
18,CACGGCCTCACCTCCCAGCCCGCGAGCACCGGCGGACGGACGGAGTCACCTAGTGCAG,42400 fluorescence intensity (a.u.)
19,ATTAGGCTCAAAAGATTCGTCTCGCGATTTTCAGACGAGCCGGAGTCACCTAGTGCAG,41800 fluorescence intensity (a.u.)
20,GAGGTGTACCACTAAGTGTGTACGTGTATAGTGGGGCGTGCGGAGTCACCTAGTGCAG,7420 fluorescence intensity (a.u.)
21,TGGGTCCCTCCATGCTGAGTCAGCTTGTCAATCGGGTCAACGGAGTCACCTAGTGCAG,21900 fluorescence intensity (a.u.)

row,Sequence,binding signal
1,TCCAGATCAAATCCGACGGCCCAGGATACGCCACGTCACCCGGAGTCACCTAGTGCAG,46700 fluorescence intensity (a.u.)
2,TCACGGCCGCCTCCGCCATCTGCACAACCTCGCCGCCGCCCGGAGTCACCTAGTGCAG,65500 fluorescence intensity (a.u.)
3,GGCGTTCTGCCGCCTGGCGCCGCTCGTCACGTACGAGGACCGGAGTCACCTAGTGCAG,3350 fluorescence intensity (a.u.)
4,CATAGATGGGCTCATCAGTAATGCTCCATATCAACACGACCGGAGTCACCTAGTGCAG,35200 fluorescence intensity (a.u.)
5,TGTCGGTACTTTCATACGTCATCTATGTATGAGTCGGTTTCGGAGTCACCTAGTGCAG,10600 fluorescence intensity (a.u.)
6,CCCTCCCTCCGCCTCCGCCCATCCAATTTCTTACCCCGTTCGGAGTCACCTAGTGCAG,3230 fluorescence intensity (a.u.)
7,GTATTGCTGCTGTGATGGAACAAGCTCAGCAGGGTGACATCGGAGTCACCTAGTGCAG,3290 fluorescence intensity (a.u.)
8,AACCTGCTGTCCACTACAACGTCACATTTCAACAAATCCACGGAGTCACCTAGTGCAG,34200 fluorescence intensity (a.u.)
9,CTTGGTGGTTTTATAGGGTGGTTTCGCTGACGTGGCGTGGCGGAGTCACCTAGTGCAG,44600 fluorescence intensity (a.u.)
10,CGACTACGAGACGCGAGGTTGAAGACAAGTAAGTACTCCTCGGAGTCACCTAGTGCAG,65500 fluorescence intensity (a.u.)
11,AGCACTACTCCAACGCAGCAACCAACACGTACCTCCACATCGGAGTCACCTAGTGCAG,6420 fluorescence intensity (a.u.)
12,CATCGGTCATGGTGGCGTTGGTCATGTTGGCATGGCCGTCCGGAGTCACCTAGTGCAG,44000 fluorescence intensity (a.u.)
13,CGAGGTGAGGCGGAGGGGAGGCAGAGGGGTAGAGGAGGGTCGGAGTCACCTAGTGCAG,5260 fluorescence intensity (a.u.)
14,ATAAATACCAGCTTTCCAACCATCACTTATTCACTTGCCCCGGAGTCACCTAGTGCAG,3740 fluorescence intensity (a.u.)
15,TATAGAATTTTCTCTTAAAATACTTATCCGATTTATGATCCGGAGTCACCTAGTGCAG,54100 fluorescence intensity (a.u.)
16,TGGGCGAGGAAGATATGAGTGTGAAAGGATGGAGGGCCCACGGAGTCACCTAGTGCAG,32900 fluorescence intensity (a.u.)
17,TTCCTCGCCAACGTAAGCCAATAACATTGTGACGCAATCTCGGAGTCACCTAGTGCAG,5820 fluorescence intensity (a.u.)
18,CAACATGCACGTACTACGTGTGCTTGCATTGCATGCATGCCGGAGTCACCTAGTGCAG,4450 fluorescence intensity (a.u.)
19,ACAACAGCTCGATCCATCCACGCGCGCGTGACGGCTCGGCCGGAGTCACCTAGTGCAG,4690 fluorescence intensity (a.u.)
20,TAGTTAATAAAAGTCAAAATGAAGTCACAATTTGCCACGTCGGAGTCACCTAGTGCAG,8180 fluorescence intensity (a.u.)
21,CGCACTTCCGTCGCCTCCCCGCATCGCGTCGTACAACGGGCGGAGTCACCTAGTGCAG,18300 fluorescence intensity (a.u.)
